From PubChem
Hits are enriched below; roughly 1.3% of the tested compounds scored in any of these assays.
EPAC2 antag: EPAC2 (human) antagonism | Q8WZA2 | EPAC2 GEF exchange of Rap1B-BODIPY-GDP, fluorescence | Potency, µM (series often up to 114 µM), for inactives: at the highest dose activity, negative = inhibition, usual class: inhibitors | 360,000 compounds, 0.18% hits; also: % is scaled to controls: 0 for no effect and ±100 for the full control effect; nearly all actives have a fitted effect of over 45% in size
EPAC1 ag: EPAC1 (human) agonism; EPAC1 agonist qHTS, biochemical assay; response scale: 100% = response to 6.5 mM cAMP; 360,000 compounds, 0.073% hits; Potency, µM (series often up to 154 µM), inactives show top-dose activation, actives largely listed as activators; AID 720707; O95398; also: nearly all actives have a fitted effect of over 60% in size
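Normalized to 6.5 mM cAMP, activity reflects EPAC1-catalysed release of BODIPY-GDP from Rap1B, followed kinetically over 30 min at 480 nm excitation, 540 nm emission. Reaction contained 100 nM EPAC1, 250 nM Rap1B-BODIPY-GDP, 50 uM GDP.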
EPAC1 antagonist: blocks human EPAC1 exchange factor; O95398; EPAC1 GEF assay, Rap1b-BODIPY-GDP exchange fluorescence; Potency, µM (series often up to 115 µM), for inactives: at the highest dose activity change, negative = inhibition, actives largely listed as inhibitors; 360,000 compounds, 0.14% hits;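 also: plate controls were vehicle for no effect and positive control for full effect; nearly all actives have a fitted effect of over 50% in size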
BRCA1 expr up: activators of BRCA1 expression. Potency, µM (highest dose often 46.1 µM), inactives show top-dose activation, actives largely listed as activators. MCF7-BRCA1-FFLuc reporter, luminescence, 48 h; response scale: scaled: vehicle 0%, 10 µM genistein 100%. 380,000 compounds, 1.1% hits; also: nearly all actives have a fitted effect of over 80% in size
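MCF7-BRCA1-FFLuc cells, 2000/well in phenol-red-free MEM, attached 2 h then treated 48 h at 37 C. Luciferase luminescence read 15 min after reagent; normalized to genistein maximum activation (10microM) and DMSO, concentration-response fitted.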
EPAC2 agonist: activates human EPAC2 exchange factor; Q8WZA2; EPAC2 activation, biochemical qHTS; response scale: 100% = 6.5 mM cAMP response; Potency, µM (highest dose often 154 µM), inactives show at the highest dose activation, hits mostly activators; 360,000 compounds, 0.079% hits; AID 720711; also: nearly all actives have a fitted effect of over 50% in size
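EPAC2 (100 nM) mixed with Rap1B loaded with BODIPY-GDP (250 nM) plus 50 uM unlabeled GDP; compounds pinned in, 5 min RT, then read every 5 min for 30 min (ex 480, em 540 nm). Normalized to cAMP control.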
RGS4 inhibitor: human RGS4 inhibition; P49798; Transcreener GDP fluorescence polarization, RGS4-accelerated GTP hydrolysis; Potency, µM (series often up to 114 µM), inactives show at the highest dose activity change, negative = inhibition, hits mostly inhibitors; 390,000 compounds, 0.039% hits; AID 504845; also: % is scaled to controls: 0 for no effect and ±100 for the full control effect; nearly all actives have a fitted effect of over 75% in size
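MLSMR compounds (23 nl, pin-transferred) preincubated 10 min at room temperature with a 500nM (2x) first reagent, then RGS4 at 900nM (2x) plus Transcreener GDP mix added; fluorescence polarization (620/688 nm) read before and after 90 min at 30 °C.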
* hit, by the source's call; u = inconclusive; x = no result given; [ ] = dose if it differs, or a comment. Calls follow the shape of the dose curve; as a rule, active = well fitted curve in the direction sought with a large enough effect; inconclusive = small, poorly fitted or top-dose-only effect, or another doubt; inactive = no such curve, though single readings can be large; an effect the other way counts as inactive or inconclusive. Potency is read from the fitted curve at half-maximal effect.

SMILES | EPAC2 antag | EPAC1 ag | EPAC1 antagonist | BRCA1 expr up | EPAC2 agonist | RGS4 inhibitor
CN(C(=O)/C=C/c1ccc2c(c1)OCO2)c1ccccc1 | 11% | 8% | 1% | 3.2µM* | 0% | 14%
Cc1nn(-c2ccc(N3CCCCC3)nn2)c(C)c1CCC(=O)Nc1ccc(F)cc1 | -4% | -11% | -4% | 94% | -3% | -25%[56.9 µM]
Cc1cccc(-c2noc(C3CCCCC3)n2)c1 | -3% | 5% | 1% | 4.5µM* | 14% | 29%
CC(NC(=O)/C(=C/c1ccc(OC(F)F)cc1)c1ccccc1)c1ccccc1 (configuration not stated) | -14% | -2% | -12% | -76% | 5% | 3%
CCn1c(=O)c(C(=O)Nc2ccccc2C)c(O)c2ccccc21 | 2% | 3% | -6% | -20% | 10% | 1%
O/N=C/c1ccc(OCc2ccccc2)c(Cl)c1 | -7% | 3% | 1% | 10µM* | 21% | -14%
Nc1ccc2oc3ccccc3c2c1 | -7% | -15% | -9% | 3.2µM* | 4% | 1%
Cc1ccc(CNC(=O)COc2ccc(C)nc2[N+](=O)[O-])cc1 | 3% | -6% | -3% | -19% | -6% | -6%
C(=N\Nc1ccccn1)/c1ccc(N2CCOCC2)cc1 | -1% | 12% | -1% | u | 13% | 14%
CCOC(=O)c1cnc(Nc2nc3ccccc3o2)nc1C | 0% | -1% | 10% | -78% | -10% | 14%
Cc1ccc(C(=O)NC2CCCCCCC2)cc1S(=O)(=O)N1CCOCC1 | -1% | 1% | 0% | 10µM* | 3% | -21%
COc1cc2c(cc1OC)CN(c1ccc(C(F)(F)F)cn1)CC2 | -20% | 3% | -2% | 13µM* | 9% | u
Cc1cc(C)c2nc(N3CCCC(C(=O)NCCCN4CCOCC4)C3)sc2c1 (configuration not stated) | -3% | -2% | -15% | 71% | 2% | -2%
O=C(CNC(=O)c1ccc(Cl)cc1)c1ccc(Cl)cc1 | 12% | -7% | 1% | 11µM* | 10% | -18%
COc1ccc(N2CCN(c3nccs3)CC2)cc1 | u | -4% | 4% | 11µM* | 4% | 1%
CCc1ncc(C(=O)c2ccc(OC)cc2)n1C | -7% | 2% | -1% | 4% | 10% | 1%
CCOC(=O)C1CCN(C(=O)CC(C)c2ccccc2)CC1 (configuration not stated) | -4% | 1% | -2% | 44% | 4% | -45%[56.9 µM]
O=c1nc(-c2ccccc2)cc(-c2ccccc2)[nH]1 | 2% | -5% | 0% | 5% | -2% | -29%
CN(C=O)c1ccc(CSc2ccccc2)cc1 | -6% | 1% | -10% | 8.9µM* | 12% | 14%
CN(C)c1ccc(/C=C(\C#N)c2ccccc2)cc1 | -5% | -6% | 0% | 2.8µM* | 12% | -7%
CSc1ccccc1OCc1cc(C(=O)N(C)Cc2nonc2C)no1 | -4% | 3% | -23% | 11µM* | 16% | -14%
Oc1[nH]c2ccc(Br)cc2c1N=Nc1ccc(F)cc1 | 71µM* | -129% | u | -32% | -170% | 3%
C/C=C/c1ccc(O)c(OC)c1 | 2% | -1% | -8% | 4% | 6% | 9%
C=CCn1c(SCC(=O)NC2CCCCC2)nnc1-c1ccccn1 | 6% | -12% | -8% | 0% | 5% | -7%
COc1cc(OC)nc(Nc2nc(C(N)COCc3ccccc3)cs2)n1 (configuration not stated) | 9% | 0% | -6% | -20% | 10% | x
Cn1ccnc1SCC(=O)c1ccc2ccccc2c1 | -8% | 4% | -13% | 6.3µM* | 11% | -2%
Cc1ccc(C(=O)OCC(=O)Nc2ccccc2N2CCOCC2)cc1 | -11% | 8% | 1% | 2% | -1% | 19%
